Experimental data from PubChem BioAssay (NCI).
About 83,000 compounds went through this panel and 20% of them were active in at least one assay; those are over-represented in the sample as a whole.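 Cell lines were cultured in 96-well plates, exposed to a single compound concentration, and assessed for percent growth 48 hours later.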 Calls of active or inactive are those of the source. How the source made its calls: active means growth percent below 10; inactive means the rest.

How the values were obtained:
Assay in all cases: NCI-60 one-dose screen, 48 h (100 = growth as untreated, 0 = no growth, -100 = all killed)
Conditions in all cases: 10 µM unless noted
NCI-H23 lung = tested on: NCI-H23 lung
NCI-H226 lung = tested on: NCI-H226 lung
NCI-H322M lung = tested on: NCI-H322M lung
HOP-62 NSCLC = tested on: HOP-62 NSCLC
NCI-H460 lung = tested on: NCI-H460 lung
HOP-92 NSCLC = tested on: HOP-92 NSCLC
NCI-H522 lung = tested on: NCI-H522 lung
A549/ATCC NSCLC = tested on: A549/ATCC NSCLC
786-0 renal = tested on: 786-0 renal
COLO 205 colon = tested on: COLO 205 colon

Measured: growth

O=[N+]([O-])c1cc(NS(=O)(=O)c2ccccc2)ccc1NS(=O)(=O)c1ccccc1
inactive: NCI-H23 lung 112% | NCI-H226 lung 104% | NCI-H322M lung 135% | HOP-62 NSCLC 110% | NCI-H460 lung 93.3% | HOP-92 NSCLC 97.8% | NCI-H522 lung 80.9% | A549/ATCC NSCLC 97.9% | 786-0 renal 102% | COLO 205 colon 109%

C=CC(=O)Nc1ccc(Nc2nccc(-c3ccc(N4CCCC4)c(C#N)c3)n2)cc1
inactive: NCI-H23 lung 62.1% | NCI-H226 lung 52.7% | NCI-H322M lung 41.2% | HOP-62 NSCLC 19.2% | HOP-92 NSCLC 60.9% | NCI-H522 lung 12.4% | A549/ATCC NSCLC 14.7%
active: NCI-H460 lung 0.189% | 786-0 renal -67.4% | COLO 205 colon 7.29%

CN1CCN(C(=O)[C@@]2(C)CC[C@]3(C)CC[C@]4(C)C(=CC[C@@H]5[C@@]6(C)CCC(=O)NC(C)(C)[C@@H]6CC[C@]54C)[C@@H]3C2)CC1
active: COLO 205 colon 7.65%
inactive: NCI-H23 lung 61.8% | NCI-H226 lung 68.3% | NCI-H322M lung 70.7% | HOP-62 NSCLC 62.8% | NCI-H460 lung 31.8% | HOP-92 NSCLC 15.9% | NCI-H522 lung 74.8% | A549/ATCC NSCLC 51.9% | 786-0 renal 47.9%

COc1ccc(C2=CC(c3cc(OC)c(OC)c(OC)c3)n3ncnc3N2)cc1 (stereo not given)
inactive: NCI-H23 lung 29.1% | NCI-H226 lung 51.1% | NCI-H322M lung 43% | HOP-92 NSCLC 27% | A549/ATCC NSCLC 14.3% | 786-0 renal 17.9%
active: HOP-62 NSCLC 9.09% | NCI-H460 lung 0.735% | NCI-H522 lung -13.3% | COLO 205 colon -64.8%

O=C(Nc1ncccc1OCc1ccccc1)NC1CCCCCC1
inactive: NCI-H23 lung 89.8% | NCI-H226 lung 73.8% | NCI-H322M lung 88.2% | HOP-62 NSCLC 102% | NCI-H460 lung 93.5% | HOP-92 NSCLC 68.4% | NCI-H522 lung 72.6% | A549/ATCC NSCLC 97.8% | 786-0 renal 89.6% | COLO 205 colon 103%

C=CCn1c(SCC(=O)Nc2ccc(/C(C)=N/O)cc2)nnc1-c1cc(-c2ccc(S(N)(=O)=O)cc2)nc2ccccc12
inactive: NCI-H23 lung 97.3% | NCI-H226 lung 84.1% | NCI-H322M lung 96.7% | HOP-62 NSCLC 84.3% | NCI-H460 lung 91% | HOP-92 NSCLC 72.3% | NCI-H522 lung 68.8% | A549/ATCC NSCLC 110% | 786-0 renal 85.4% | COLO 205 colon 94.2%

CC(C)(C)n1cc(-c2ccnc(NCCCNS(=O)(=O)c3cccc4ccccc34)c2)c(-c2cccc(F)c2)n1
inactive: NCI-H23 lung 68.3% | NCI-H226 lung 85.6% | NCI-H322M lung 92.9% | HOP-62 NSCLC 92.2% | NCI-H460 lung 73.3% | HOP-92 NSCLC 46.8% | NCI-H522 lung 80.5% | A549/ATCC NSCLC 73.4% | 786-0 renal 71.2% | COLO 205 colon 68.8%

Cc1ccc(NC(=O)Cn2c(Br)nc3c2c(=O)n(C)c(=O)n3C)cc1
inactive: NCI-H23 lung 22.7% | NCI-H322M lung 30.6% | NCI-H460 lung 14.6% | NCI-H522 lung 62.6% | A549/ATCC NSCLC 27.1% | COLO 205 colon 19.5%
active: NCI-H226 lung -13.2% | HOP-62 NSCLC 6.37% | HOP-92 NSCLC -2.3% | 786-0 renal -67.1%

Cc1ccc(C=C2C(=O)NC(=O)NC2=O)cc1
inactive: NCI-H23 lung 102% | NCI-H226 lung 105% | NCI-H322M lung 110% | HOP-62 NSCLC 92.1% | NCI-H460 lung 108% | HOP-92 NSCLC 110% | NCI-H522 lung 85.9% | A549/ATCC NSCLC 87.8% | 786-0 renal 107% | COLO 205 colon 98.3%

CCOC(=O)c1c(C)nc2ccccc2c1/C=C/c1ccccc1
inactive: NCI-H23 lung 51% | NCI-H226 lung 74.3% | NCI-H322M lung 95.5% | HOP-62 NSCLC 93.8% | NCI-H460 lung 86.9% | HOP-92 NSCLC 79.7% | NCI-H522 lung 54.7% | A549/ATCC NSCLC 57.1% | 786-0 renal 88.6% | COLO 205 colon 84.1%

FC(F)(F)c1ccc(Cn2cc(CSc3nc4ccccc4s3)nn2)cc1
inactive: NCI-H23 lung 97.6% | NCI-H226 lung 83.1% | NCI-H322M lung 94.4% | HOP-62 NSCLC 89% | NCI-H460 lung 102% | HOP-92 NSCLC 85.4% | NCI-H522 lung 88.2% | A549/ATCC NSCLC 90.1% | 786-0 renal 98.1% | COLO 205 colon 103%

COc1ccc(C(=O)N2c3ccccc3Sc3ccccc32)c(C(F)(F)F)c1
inactive: NCI-H23 lung 24.4% | NCI-H226 lung 13.1% | NCI-H322M lung 53.4% | HOP-62 NSCLC 42.8% | HOP-92 NSCLC 15% | A549/ATCC NSCLC 25.3% | 786-0 renal 38.8%
active: NCI-H460 lung 9.51% | NCI-H522 lung 2% | COLO 205 colon -13.9%

CCOC(=O)c1[nH]c2c(c1C)-c1[nH]c(=O)c(S(=O)(=O)c3ccccc3)cc1SC2
active: HOP-92 NSCLC -27.4% [100 µM] | NCI-H522 lung -0.182% [100 µM] | COLO 205 colon -25.8% [100 µM]
inactive: NCI-H23 lung 35.4% [100 µM] | NCI-H226 lung 37.9% [100 µM] | NCI-H322M lung 42.4% [100 µM] | HOP-62 NSCLC 34.3% [100 µM] | NCI-H460 lung 38.2% [100 µM] | A549/ATCC NSCLC 43.7% [100 µM] | 786-0 renal 21.1% [100 µM]

O=C(Nc1ccc(Br)cc1)C1=NCCCCN1
inactive: NCI-H23 lung 85.1% | NCI-H226 lung 93.1% | NCI-H322M lung 98.1% | HOP-62 NSCLC 74.7% | NCI-H460 lung 89.5% | HOP-92 NSCLC 102% | NCI-H522 lung 82.9% | A549/ATCC NSCLC 90.5% | 786-0 renal 96.2% | COLO 205 colon 110%

COc1ccc(/C=C/C(=O)c2cc(OC)c(OC)c(OC)c2)cc1OCC(=O)Nc1nc2ccc(OC(F)(F)F)cc2s1
active: NCI-H322M lung 4.88% | HOP-62 NSCLC -53.3% | NCI-H460 lung -22.9% | NCI-H522 lung -35.5%
inactive: NCI-H23 lung 11.5% | NCI-H226 lung 40.6% | HOP-92 NSCLC 54.9% | A549/ATCC NSCLC 14.7% | 786-0 renal 58.9% | COLO 205 colon 77%

Fc1ccc(Cn2cc(CSc3nc4ccccc4o3)nn2)cc1
inactive: NCI-H23 lung 106% | NCI-H226 lung 92.8% | NCI-H322M lung 91.9% | HOP-62 NSCLC 87.5% | NCI-H460 lung 110% | HOP-92 NSCLC 113% | NCI-H522 lung 83.4% | A549/ATCC NSCLC 103% | 786-0 renal 91.1% | COLO 205 colon 114%

CNC(=O)c1cc(Oc2ccc3c(c2)sc2nc(-c4ccc(OC)cc4)cn23)ccn1
inactive: NCI-H23 lung 41.2% | NCI-H226 lung 61.6% | NCI-H322M lung 56.7% | HOP-62 NSCLC 19.4% | HOP-92 NSCLC 35% | NCI-H522 lung 38.1% | A549/ATCC NSCLC 15.9% | 786-0 renal 29.3%
active: NCI-H460 lung 6.83% | COLO 205 colon 0.159%

CCCCNC(=O)Oc1ccc(/C(=C(/C)Cc2ccc(OC)cc2)c2ccc(OCCN3CCCCCC3)cc2)cc1
inactive: NCI-H23 lung 85% | NCI-H226 lung 101% | NCI-H322M lung 97.1% | HOP-62 NSCLC 85.6% | NCI-H460 lung 53.8% | HOP-92 NSCLC 53.3% | NCI-H522 lung 68.5% | A549/ATCC NSCLC 68% | 786-0 renal 76.3% | COLO 205 colon 57%

O=c1ccc(=O)n(-c2nc(-c3ccc([N+](=O)[O-])cc3)cs2)[nH]1
inactive: NCI-H23 lung 90.7% | NCI-H226 lung 96.3% | NCI-H322M lung 104% | HOP-62 NSCLC 107% | NCI-H460 lung 102% | HOP-92 NSCLC 103% | NCI-H522 lung 95.8% | A549/ATCC NSCLC 88.9% | 786-0 renal 81.3% | COLO 205 colon 105%

CN1CCN(CCOc2ccc(-c3cnc4c(-c5cccc(F)c5F)cnn4c3)cc2)CC1
inactive: NCI-H23 lung 35.9% | NCI-H226 lung 97.9% | NCI-H322M lung 96% | HOP-62 NSCLC 106% | HOP-92 NSCLC 100% | NCI-H522 lung 88.6% | COLO 205 colon 87.6%
active: NCI-H460 lung -55.9% | A549/ATCC NSCLC -7.4% | 786-0 renal -61.4%

CC1=C2[C@@H](CC1)[C@]1(C)O[C@@](c3ccccc3)(C[C@H]1OC(=O)CO)[C@H]2OC(=O)/C=C/c1ccccc1
inactive: NCI-H23 lung 99.3% | NCI-H226 lung 80.8% | NCI-H322M lung 101% | HOP-62 NSCLC 100% | NCI-H460 lung 85.2% | HOP-92 NSCLC 96.2% | NCI-H522 lung 72.3% | A549/ATCC NSCLC 74.4% | 786-0 renal 68.7% | COLO 205 colon 110%

C=C1C(=O)O[C@H]2[C@H]1CC/C(COC(=O)c1ccc(C(=O)O)s1)=C\CC[C@@]1(C)O[C@@H]21
inactive: NCI-H23 lung 57.4% | NCI-H226 lung 41.9% | NCI-H322M lung 68.2% | HOP-62 NSCLC 75% | NCI-H460 lung 30.6% | A549/ATCC NSCLC 80.3% | 786-0 renal 41.6%
active: HOP-92 NSCLC 1.03% | NCI-H522 lung -79.8% | COLO 205 colon -0.755%

CN(C)CCCNC(=O)c1cncnc1Nc1ccc(OCc2cccc(F)c2)c(Cl)c1
inactive: NCI-H23 lung 61.5% | NCI-H226 lung 89% | HOP-92 NSCLC 24.6%
active: NCI-H322M lung 4.56% | HOP-62 NSCLC -56% | NCI-H460 lung -75.1% | NCI-H522 lung -60.4% | A549/ATCC NSCLC -58% | 786-0 renal -78.7% | COLO 205 colon -71.3%

CN1CCN(CCCOc2cccc3nc(Nc4ccc(F)c(F)c4)ccc23)CC1
active: NCI-H322M lung -13.6% | HOP-62 NSCLC 5.44% | NCI-H460 lung -26% | HOP-92 NSCLC 0.0965% | NCI-H522 lung -58.6% | A549/ATCC NSCLC 3.54% | 786-0 renal -12.3% | COLO 205 colon -82.1%
inactive: NCI-H23 lung 36% | NCI-H226 lung 56.2%
